Shown are actives, neighbours in structure and some others; about 3% of the full set was active somewhere.
p53ts 39C kill = p53ts cell cytotoxicity, nonpermissive temperature; H1299-p53A138V viability at 39C, ATP luminescence, 24 h; Potency, µM (titrated, usually from 46.1 µM), for inactives: at the highest dose activity change, negative = cell killing, actives largely listed as cytotoxic; 1.5% of 130,000 active; AID 902; further: on the % scale 0 is the no-effect control and ±100 the full control effect; nearly all actives have a fitted effect of over 55% in size
CRE-bla Fsk = alters forskolin-stimulated CRE reporter signaling in CHO cells; CHO CRE-bla reporter (cAMP response element driving beta-lactamase), forskolin EC10, beta-lactamase ratio; Potency, µM (top dose mostly 38.2 µM), for the others: at the highest dose activity change, negative = inhibition, actives largely listed as activators; 2.5% of 71,000 active; AID 662; active means well fitted activation curve with a large enough effect in the signal ratio, with a control signal flat, not every such curve was filed as active; inconclusive means small, poorly fitted or top-dose-only effect, or effect the other way, or a change in a side signal; the % refers to the signal ratio; further: % of control where 0% means no effect
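Cells were plated overnight at 37 °C, exposed to compound titrations plus EC10 NKH 477 for 3 h, then given CCF4 dye for 2 h at room temperature. Blue/green (460/530 nm) ratio was converted to %Activity and AC50 values calculated.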
p53ts 32C kill = kills p53ts cells at the permissive temperature; H1299-p53A138V at 32C, ATP luminescence viability, 24 h; Potency, µM (titrated, usually from 46.1 µM), for the others: top-dose activity change, negative = cytotoxicity, most hits filed as cytotoxic; 0.93% of 130,000 active; AID 924;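 further: 0% = DMSO and -100% = full killing by reference compound; nearly all actives have a fitted effect of over 55% in size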
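ATP-content luminescence (ATPlite) read-out after 24 h compound exposure at 32C in H1299-p53A138V cells (600/well). Tested up to 46 uM. Normalized to DMSO (0%) and 100 uM tamoxifen (100% killing); Hill-fit AC50.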
IkB signaling = inhibitors of IkB signaling in ABC-DLBCL cells | Potency, µM (top dose mostly 57.1 µM), for inactives: at the highest dose IkBa stabilization activation | ABC-DLBCL IkBa-CBG/CBR dual luciferase ratio, 4 h; response scale: scaled: untreated 0%, proteasome inhibitor 100% | 0.04% of 110,000 active; active means well fitted curve in the direction sought with a large enough effect in the signal ratio, not every such curve was filed as active; inconclusive means small, poorly fitted or top-dose-only effect, or a change in a side signal; the % refers to the signal ratio;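 further: the direction sought is a rising ratio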
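Curves were fitted separately to fusion (green), unfused (red) and ratio luminescence, then classed by r2, magnitude and activity. Cells: OCI-Ly3, 4 h compound plus doxycycline at 37C; 10 uM MG-132 defined full response.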
Imprint erasure = induces erasure of genomic imprints in mouse ES cells. mouse ES Peg3-LacZ reporter, beta-gal luminescence, 40 h. Potency, µM (titrated, usually from 60.7 µM), for the others: at the highest dose activity change, positive = activation, hits mostly activators. 0.02% of 110,000 active. AID 1948
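Imprint erasure is scored as LacZ activity from the silenced maternal Peg3 allele in feeder-free female ES cells cultured 40 h with LIF. Luminescence is normalized to in-plate negative controls and fitted to the Hill equation.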
* = called active by the depositor; ? = inconclusive; / = no result given; [ ] = remark or other dose. Unless noted, the call rests on the fitted dose curve; in most records, active means well fitted curve in the direction sought with a large enough effect; inconclusive means small, poorly fitted or top-dose-only effect, or another doubt; inactive means no such curve, though single readings can be large; an effect the other way counts as inactive or inconclusive. Potency means the concentration at half of the fitted maximal effect.

SMILES	p53ts 39C kill	CRE-bla Fsk	p53ts 32C kill	IkB signaling	Imprint erasure
CCOc1cccc2cc(-c3nc4ccc(C(=O)O)cc4[nH]3)c(=O)oc12	16µM*	/	?	?	-77%[10.9 µM]
COc1ccc2nc3c(c([Si](C)(C)C(C)(C)C)c2c1)Cn1c-3cccc1=O	2%	?	13%	/	-20%
Cc1ccc(CNCc2c(C(=O)O)n(Cc3ccc(C)cc3)c3cc(C)ccc23)cc1	?	/	?	?	-15%[10.9 µM]
Cn1nnc(NC(=O)c2ccc(C(C)(C)C)cc2)n1	7.9µM*	0%	10µM*	0%	-38%
Cc1ccc(OC(=O)c2cc(-c3ccc4c(c3)OCCO4)on2)c(C)c1	13µM*	/	20µM*	2%	-16%[10.9 µM]
CCOC(=O)c1c(C)[nH]c(C(=O)OCC(=O)Nc2cc(C)ccc2OC)c1C	?	?	-1%	-1%	4%
C=CCOn1c(C)c(C(C)=O)c2c3nonc3ccc21	27%	/	7%	/	/
CC(C)OCCCn1c(-c2ccco2)nc2nc3ccccc3nc21	10%	7.9µM*	-5%	-4%	-17%
O=C(c1cc2nc(-c3ccccc3)cc(-c3ccccc3)n2n1)N1CCN(C(=O)c2ccco2)CC1	11%	3.2µM*	2%	?	-25%
O=c1c2ccccc2nc(SCc2cn3ccsc3n2)n1-c1ccccc1	7%	1.3µM*	1%	1%	-21%
O=C(CN1CCN(CC(=O)Nc2ccccc2Cl)CC1)Nc1ccc2c(c1)OCCO2	-7%	-14%	-11%	-1%	-15%
CCOc1ccccc1CNC(=O)c1ccc(N2Cc3ccccc3Oc3ncccc32)s1	-12%	/	9%	?	3%[10.9 µM]
CC1CCCN(C(=O)c2cc3c(-c4ccc(Cl)cc4)nn(C)c3s2)C1 (centres undefined)	-12%	3.2µM*	-1%	1%	-16%
COC(=O)c1cc2c(=O)n3ccccc3nc2n(C(C)C)c1=N	-1%	?	5%	1%	11%
Clc1ccc(C2=Nn3c(nnc3-c3cccnc3)SC2)s1	-2%	3%	5%	2%	-6%
Cc1ccc(-c2nnc3n2N=C(c2ccc(Br)cc2)CS3)cc1	-20%	10µM*	-9%	-4%	-9%
Cc1ccc2nc(/C(C#N)=C/c3ccc(-c4ccc(F)cc4F)o3)[nH]c2c1	5µM*	/	6.3µM*	?	-19%[10.9 µM]
Cn1c2ccccc2c2ncn(CCCN3CCOCC3)c(=O)c21	2%	?	0%	-1%	-6%
O=C(Nc1ccc(C(F)(F)F)cc1)C1CCCN(c2cnccn2)C1 (centres undefined)	-22%	/	-4%	?	-8%[10.9 µM]
Cc1cccn2c(=O)c3cc(C(=O)NCc4cccnc4)c(=N)n(CCCO)c3nc12	15%	/	-14%	?	-5%[10.9 µM]
Cc1cc(C)c2c(NC(=O)c3ccccc3Cl)c(C(=O)NCc3ccc(Cl)cc3)sc2n1	2.5µM*	/	?	5%	-10%[10.9 µM]
N#C/C(=C\c1ccc(Sc2ccc(Cl)cc2)o1)c1nc2ccccc2[nH]1	1%	/	/	/	/
O=c1c(-c2ccc(F)cc2)nc2cnc(N3CCOCC3)nc2n1C[C@H]1CCCO1	1%	1µM*	-11%	-1%[11.4 µM]	/
Cc1ccc(NC(=O)N2CC3CCCN3c3ccccc32)cc1C (centres undefined)	-11%	/	?	?	-9%[10.9 µM]
CCCc1nc(N)c(C#N)c(-c2cccnc2)c1CC	5%	13µM*	8%	1%	-12%
SMILES	p53ts 39C kill	CRE-bla Fsk	p53ts 32C kill	IkB signaling	Imprint erasure
Cc1nn(C)cc1/C=C/C(=O)c1cccs1	?	/	13µM*	/	/
COc1ccc(C(=O)NCC(c2ccc3c(c2)OCO3)N2CCN(c3ccc(F)cc3)CC2)cc1 (centres undefined)	-5%	/	8%	-4%	11%[10.9 µM]
COc1cccc(CNC(=O)C2CCN(C(=O)N3CCOc4ccc(Cl)cc43)CC2)c1OC	-4%	/	12%	-3%	-6%[10.9 µM]
C[C@]12C=CC(=O)C=C1CC[C@@H]1[C@H]3C[C@@H](O)[C@](O)(C(=O)CO)[C@]3(C)C[C@H](O)[C@]12F	/	-6%	/	?	/
COc1ccc(-c2cn3ccc4ccccc4c3n2)cc1	11µM*	/	?	/	/
COCCn1c(=O)c(-c2ccc(OC)cc2)nc2cnc(N3CCOCC3)nc21	-1%	2.5µM*	11%	-1%[11.4 µM]	3%
Cc1ccccc1CNC(=O)CN(c1cccc(C)c1C)S(C)(=O)=O	-15%	/	10%	2%	-8%[10.9 µM]
Cn1c(C(=O)N2COCC2(C)C)cc2c(=O)n3ccccc3nc21	-11%	10µM*	-11%	-2%	-3%
COc1ccccc1N1CCN(c2nc(-c3ccc(C)cc3)nc3ccccc23)CC1	?	/	-2%	?	-11%[10.9 µM]
CCc1ccc(CNC(=O)c2sc3ncccc3c2-n2c(C)ccc2C)cc1	-13%	/	9%	?	-18%[10.9 µM]
COc1ccccc1NC(=O)CSc1nnc(NC(=O)NC2CCCCC2)s1	7.9µM*	/	?	?	-6%[10.9 µM]
CCN(CC)c1ccc(NC(=O)CSc2nnc(C)c(=O)[nH]2)cc1	1%	/	-4%	1%	-2%[10.9 µM]
CCOCCc1nnc(NC(=O)c2cc(OC)c(OC)c(OC)c2)s1	4%	10µM*	7%	3%	-2%
C/C(=C\C(=O)c1ccc(C)o1)Nc1ccc2c(c1)OCO2	1%	?	-5%	-3%	-12%
CC(C)Nc1nc(NC(C)C)nc(N(C)C(N)=O)n1	-6%	10µM*	-5%	0%	-4%
COc1ccc(CCNc2oc(COc3ccc(Cl)cc3)nc2C#N)cc1OC	?	/	22µM*	?	-8%[10.9 µM]
COc1ccc(C(=O)OCCN2CCOCC2)cc1OC	9%	10µM*	15%	-3%	-7%
Cc1oc2c(cc(NS(=O)(=O)c3ccc(Br)cc3)c3ccccc32)c1C(=O)OCc1ccccc1	20µM*	/	-21%	?	-18%[10.9 µM]
CC(C)Nc1nc(NC(C)C)nc(C(N)=O)n1	-2%	5%	2%	-1%	-5%
COc1ccc(-n2c(=O)c3c(c4cc(OC)ccc4n3C)n(Cc3cc(C)ccc3C)c2=O)cc1	?	/	-3%	0%	-9%[10.9 µM]
CCCCCCC/C=C\CCCCCCCCC(=O)O	11%	3%	-5%	20%	-11%
